Bioassay records (PubChem BioAssay)
Hits are enriched below; roughly 6.5% of the tested compounds scored in any of these assays.
FMDV antiviral – foot and mouth disease virus antiviral activity | Potency, µM (doses to about 57.9 µM), inactives show at the top dose activity change, negative = inhibition, most hits filed as inhibitors | 410,000 tested, 1.2% active | FMDV antiviral cell-based qHTS; calls by dose curve; tested in HEK293T cells; further: read-out not given here; potency means the concentration at half of the fitted maximal effect; nearly all actives have a fitted effect of over 45% in size
Vaccinia mCherry – vaccinia inhibition (mCherry reporter) | 310,000 tested, 0.63% active | Potency, µM (highest dose often 36.5 µM), without a hit: top-dose activity change, negative = inhibition, actives largely listed as inhibitors | Vaccinia virus mCherry reporter infection, fluorescence; calls by dose curve; tested in A549 cells; further: potency means the concentration at half of the fitted maximal effect; nearly all actives have a fitted effect of over 35% in size
Lassa entry inh – blocks Lassa virus binding to or entry into cells; Lassa virus pseudotype entry inhibition, cell reporter; Potency, µM (top dose mostly 37.9 µM), without a hit: at the top dose activity change, negative = inhibition, actives largely listed as inhibitors; 300,000 tested, 1.2% active; AID 540256; calls by dose curve; tested in HEK293 cells; further: potency means the concentration at half of the fitted maximal effect; nearly all actives have a fitted effect of over 50% in size
MARV entry inh – blocks Marburg virus binding to or entry into cells; 300,000 tested, 1.8% active; Marburg virus pseudotyped entry inhibition, cell reporter; Potency, µM (doses to about 37.8 µM), inactives show at the highest dose activity change, negative = inhibition, actives largely listed as inhibitors; calls by dose curve; tested in HEK293 cells; further: potency means the concentration at half of the fitted maximal effect
Vaccinia Venus – inhibitors of vaccinia virus (Venus reporter). 330,000 tested, 0.46% active. Potency, µM (top dose mostly 36.5 µM), without a hit: top-dose activity change, negative = inhibition, actives largely listed as inhibitors. AID 720580. Vaccinia virus Venus reporter expression, fluorescence; calls by dose curve; tested in A549 cells; further: potency means the concentration at half of the fitted maximal effect; nearly all actives have a fitted effect of over 30% in size
HCMV inh – inhibitors of human cytomegalovirus. HFF cells, HCMV-luciferase reporter, 72 h; active compounds read low. activity change, negative = inhibition, % at 57.5 µM. 410,000 tested, 4.5% active; in the data active means activity change below about -60%; inconclusive means no clear call, values can overlap the other calls; inactive means above about -39%
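Two-dose cell screen: HFF monolayers treated with compounds and infected with luciferase-expressing HCMV at 1 PFU/cell, 72 h at 37C, then lysed for luciferase measurement.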
The depositor's hits bear a star; i = inactive; ? = inconclusive; . = not tested or not shown; ! = not active in a repeat; [ ] = remark or other dose. On the % scale 0 is the no-effect control and ±100 the full control effect.

SMILES | FMDV antiviral | Vaccinia mCherry | Lassa entry inh | MARV entry inh | Vaccinia Venus | HCMV inh
Cc1cc(-c2ccc(S(=O)(=O)Nc3ccc(Cl)cc3C)cc2)on1 | -9.7% | -24.3% | -27.3%[46.1 µM] | . | -26.0% | -77.7*
C/C(Cl)=C\Cn1c(O)c(N=NC(N)=S)c2cc(Br)ccc21 | ? | . | . | . | . | -109.2*
COc1ccc(-n2cc(CNC(C)c3ccncn3)c(-c3cccc(F)c3)n2)cc1 (stereo not given) | -8.3% | -23.4% | -3.7% | ? | -7.0% | ?
Cc1nc([N+](=O)[O-])c(Br)n1Cc1ccc(Cl)c(Cl)c1 | 17.8µM* | . | . | . | . | 51.9
COc1ccccc1CN1CC(C(=O)NCc2cc(F)ccc2C)CCC1=O (stereo not given) | 29.7% | -6.4% | 16.9%[46.1 µM] | ? | -9.5% | 31.0
Cc1ccccc1Nc1c(-c2cccnc2)nc2ccccn12 | -26.7% | ? | . | . | -19.0% | ?
CCN(CC)c1ccc(C=C(c2nnnn2-c2ccccc2)c2nnnn2-c2ccccc2)cc1 | 0.0% | -19.0% | 2.51µM* | ? | -12.3% | -39.0
Nc1ccc(C(=O)N/N=C\c2ccc(OC(=O)c3ccccc3Cl)cc2)cc1 | 14.1% | . | . | . | . | -11.3
COc1ccc(-c2nn(-c3ccc(F)cc3F)c3c2cnc2ccc(F)cc23)cc1 | -15.8% | -25.1% | 0.3%[46.1 µM] | . | -19.5% | 16.1
COCCNC(=O)C1CCCN(C(=O)c2cc(C)nn2C(C)(C)C)CC1 (stereo not given) | -7.0% | 1.9% | . | . | -0.5% | -60.2*
CC(C)CC(=O)NC(NC(=S)Nc1cccc2cccnc12)C(Cl)(Cl)Cl (stereo not given) | -9.2% | . | ? | 14.1µM* | ? | ?
O=C(CN1C(=O)C2(SCC(=O)N2c2ccc(F)c(F)c2)c2ccccc21)Nc1cccc(Cl)c1 (stereo not given) | ? | -26.2% | -26.7%[46.1 µM] | . | -28.9% | -92.7*
Cc1c(C)n(CCc2ccccc2)c2ncnc(NCCCN(C)C)c12 | -22.9% | 7.08µM* | 2.6%[46.1 µM] | 8.91µM* | ? | ?
Nc1c(Br)cc(/C=C/c2ccnc3ccccc23)cc1Br | . | 7.4% | . | . | -26.9% | .
Nc1c(Cl)cnn(-c2ccccc2)c1=O | 3.3% | . | . | . | . | 18.3
CCN(Cc1ccccc1)S(=O)(=O)c1cc(C(=O)OC)n(C)c1 | -1.5% | . | . | . | . | -14.1
CC(C)Oc1ccc(CNS(=O)(=O)c2ccc(-c3cc(C(F)(F)F)on3)s2)cc1 | -17.4% | -10.1% | 22.5%[46.1 µM] | . | -2.1% | -2.0
O=c1c(Br)c(Br)cnn1-c1ccccc1 | 14.1µM* | ? | ? | ? | ? | -97.2*
CCOC(=O)CN1C(=O)NC(c2cccc(F)c2)C(C(C)=O)=C1C (stereo not given) | . | . | . | 12.7%[14.2 µM] | . | .
Cc1ccc(C(=O)N2c3ccccc3OCC2C)cc1 (stereo not given) | -11.1% | . | . | . | . | -12.8
O=[N+]([O-])c1ccc2c(c1)C(N1CCOCC1)/C(=C/COc1ccc3ccccc3c1Br)O2 (stereo not given) | ? | . | ? | 12.6µM* | -10.4% | 14.9
COc1cccc(CN(CC(=O)NC2CCCC2)C(=O)CCC(=O)Nc2cc(C)on2)c1 | -13.1% | -21.9% | 2.6% | -11.4% | -9.3% | -80.8*
CC(C)OCCCNC(=O)c1c(N)n(Cc2cccs2)c2nc3ccccc3nc12 | -29.3% | . | ? | ? | 28.2µM* | -74.2*
COc1ccc(CN2CCC3(CCC(CNC(=O)C4CCCO4)O3)CC2)c(C)c1C (stereo not given) | -16.0% | -1.0% | . | . | 44.7% | .
CC1(C(=O)Nc2cccc(Oc3ccccc3)c2)Cc2c(-c3ccc4c(c3)OCO4)ccnc2O1 (stereo not given) | -6.9% | -4.5% | . | . | -26.4% | -67.1*
O=C(c1ccc(-c2ccc([N+](=O)[O-])cc2)o1)N1CCCC(C(F)(F)F)C1 (stereo not given) | 25.1% | -15.2% | -1.9% | -17.5% | -10.7% | -75.8*
O=S(=O)(c1ccc(O)cc1)c1ccc(O)cc1 | 0.9% | . | . | . | . | -14.3
COC(=O)/C=C/c1cc(F)ccc1S(=O)(=O)Nc1ccccc1 | . | -4.4% | . | . | -21.1% | .
